Calls of active or inactive are those of the source. How the source made its calls: active means hit-call score of the fitted dose curve at least 0.9, where 1 is the maximum; inactive means score below 0.9.
Read-out: not listed separately
Test: BSK_BT_Bcell_Proliferation: Viability Assessment in the BioMAP Diversity Plus: BT Assay for B cell Proliferation (AID 2284227)
Details: primary human B cells with PBMC
Method in brief: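 Using a human primary B cell–PBMC co-culture, the assay measures total protein by sulforhodamine B absorbance as a gauge of proliferation after 72 h. Analysis followed the positive fitting direction with DMSO as baseline.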

Chain of Tumor necrosis factor (Homo sapiens) (P01375 whole entry, looked up): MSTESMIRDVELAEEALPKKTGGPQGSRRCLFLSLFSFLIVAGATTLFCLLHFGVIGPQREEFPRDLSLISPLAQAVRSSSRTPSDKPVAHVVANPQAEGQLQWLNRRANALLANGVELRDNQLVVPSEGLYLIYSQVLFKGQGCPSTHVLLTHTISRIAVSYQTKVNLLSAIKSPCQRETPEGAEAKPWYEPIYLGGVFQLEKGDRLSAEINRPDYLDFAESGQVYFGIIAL

Row | Compound | outcome | AC50
1 | CC(C=O)Cc1ccc(C(C)(C)C)cc1 (stereo not drawn) | inactive | –
2 | CCCCOC(=O)CCCCCCCC(=O)OCCCC | inactive | –
3 | c1ccc(Oc2ccccc2)cc1 | inactive | –
4 | CN(C)C(=S)SC(=S)N(C)C | – | 0.436 µM (active)
5 | C[C@@H]1CCN(C(=O)[C@H](CCCN=C(N)N)NS(=O)(=O)c2cccc3c2NC[C@H](C)C3)[C@@H](C(=O)O)C1 | inactive | –
6 | C1=CC2C3C=CC(C3)C2C1 (stereo not drawn) | inactive | –
7 | CCCCCCCCCCCCCCCC(=O)OC/C=C(C)/C=C/C=C(C)/C=C/C1=C(C)CCCC1(C)C | inactive | –
8 | O=C1OC[C@H](Cc2cccc(O)c2)[C@H]1Cc1cccc(O)c1 | inactive | –
9 | CN(c1nccc(=O)[nH]1)C1CCN(c2nc3ccccc3n2Cc2ccc(F)cc2)CC1 | inactive | –
10 | Cc1cc(CCC(=O)OCCOCCOCCOC(=O)CCc2cc(C)c(O)c(C(C)(C)C)c2)cc(C(C)(C)C)c1O | inactive | –
11 | CC=Cc1ccc(OCC)c(O)c1 | inactive | –
12 | CSCCC=O | inactive | –
13 | COc1cc(Cl)c(OC)cc1N | inactive | –
14 | Oc1c(Cl)cc(Cl)c(Cl)c1Cc1c(O)c(Cl)cc(Cl)c1Cl | – | 12.6 µM (active)
15 | C=C(C)C(=O)OCCOCCOCCOCCOC(=O)C(=C)C | inactive | –
16 | CN(C)C(=O)Nc1ccc(Oc2ccc(Cl)cc2)cc1 | inactive | –
17 | C=C(C)C(=O)OCC(CC)(COC(=O)C(=C)C)COC(=O)C(=C)C | – | 25.5 µM (active)

Read-out: Interleukin 6 (IL6), IL6 (gene 3569)
Test: BSK_BT_xIL6: BioMAP Diversity Plus: BT Assay for Interleukin 6 (IL6) Biomarker Activity (AID 2284228)
Details: primary human B cells with PBMC
Method in brief: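 Secreted IL-6 in the primary human B cell plus PBMC system, measured by Luminex at 24 h post-chemical, DMSO as baseline. Alamar Blue viability: 75,000 cells/well, chemical 1 h before SEB/TSST-1 (20 ng/mL each), 90 h, then 6 h dye.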

Row | Compound | outcome | AC50
18 | CC(C=O)Cc1ccc(C(C)(C)C)cc1 (stereo not drawn) | inactive | –
19 | CCCCOC(=O)CCCCCCCC(=O)OCCCC | inactive | –
20 | c1ccc(Oc2ccccc2)cc1 | inactive | –
21 | CN(C)C(=S)SC(=S)N(C)C | – | 0.6 µM (active)
22 | C[C@@H]1CCN(C(=O)[C@H](CCCN=C(N)N)NS(=O)(=O)c2cccc3c2NC[C@H](C)C3)[C@@H](C(=O)O)C1 | inactive | –
23 | C1=CC2C3C=CC(C3)C2C1 (stereo not drawn) | inactive | –
24 | CCCCCCCCCCCCCCCC(=O)OC/C=C(C)/C=C/C=C(C)/C=C/C1=C(C)CCCC1(C)C | – | 31.2 µM (active)
25 | O=C1OC[C@H](Cc2cccc(O)c2)[C@H]1Cc1cccc(O)c1 | inactive | –
26 | CN(c1nccc(=O)[nH]1)C1CCN(c2nc3ccccc3n2Cc2ccc(F)cc2)CC1 | inactive | –
27 | Cc1cc(CCC(=O)OCCOCCOCCOC(=O)CCc2cc(C)c(O)c(C(C)(C)C)c2)cc(C(C)(C)C)c1O | inactive | –
28 | CC=Cc1ccc(OCC)c(O)c1 | inactive | –
29 | CSCCC=O | inactive | –
30 | COc1cc(Cl)c(OC)cc1N | inactive | –
31 | Oc1c(Cl)cc(Cl)c(Cl)c1Cc1c(O)c(Cl)cc(Cl)c1Cl | inactive | –
32 | C=C(C)C(=O)OCCOCCOCCOCCOC(=O)C(=C)C | inactive | –
33 | CN(C)C(=O)Nc1ccc(Oc2ccc(Cl)cc2)cc1 | inactive | –
34 | C=C(C)C(=O)OCC(CC)(COC(=O)C(=C)C)COC(=O)C(=C)C | – | 19.7 µM (active)

Read-out: Tumor necrosis factor (Homo sapiens) (UniProt P01375)
Test: BSK_BT_xTNFa: BioMAP Diversity Plus: BT Assay for Tumor necrosis factor alpha (TNF-alpha) Biomarker Activity (AID 2284230)
Details: primary human B cells with PBMC
Method in brief: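 Endpoint derived in the positive direction versus DMSO vehicle. Cells: B cells together with PBMC, exposed 24 h before TNF-alpha in the medium was read on the Luminex xMAP platform.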

Row | Compound | outcome | AC50
35 | CC(C=O)Cc1ccc(C(C)(C)C)cc1 (stereo not drawn) | inactive | –
36 | CCCCOC(=O)CCCCCCCC(=O)OCCCC | inactive | –
37 | c1ccc(Oc2ccccc2)cc1 | inactive | –
38 | CN(C)C(=S)SC(=S)N(C)C | – | 0.504 µM (active)
39 | C[C@@H]1CCN(C(=O)[C@H](CCCN=C(N)N)NS(=O)(=O)c2cccc3c2NC[C@H](C)C3)[C@@H](C(=O)O)C1 | inactive | –
40 | C1=CC2C3C=CC(C3)C2C1 (stereo not drawn) | inactive | –
41 | CCCCCCCCCCCCCCCC(=O)OC/C=C(C)/C=C/C=C(C)/C=C/C1=C(C)CCCC1(C)C | inactive | –
42 | O=C1OC[C@H](Cc2cccc(O)c2)[C@H]1Cc1cccc(O)c1 | inactive | –
43 | CN(c1nccc(=O)[nH]1)C1CCN(c2nc3ccccc3n2Cc2ccc(F)cc2)CC1 | inactive | –
44 | Cc1cc(CCC(=O)OCCOCCOCCOC(=O)CCc2cc(C)c(O)c(C(C)(C)C)c2)cc(C(C)(C)C)c1O | inactive | –
45 | CC=Cc1ccc(OCC)c(O)c1 | inactive | –
46 | CSCCC=O | inactive | –
47 | COc1cc(Cl)c(OC)cc1N | inactive | –
48 | Oc1c(Cl)cc(Cl)c(Cl)c1Cc1c(O)c(Cl)cc(Cl)c1Cl | – | 15.2 µM (active)
49 | C=C(C)C(=O)OCCOCCOCCOCCOC(=O)C(=C)C | inactive | –
50 | CN(C)C(=O)Nc1ccc(Oc2ccc(Cl)cc2)cc1 | inactive | –
51 | C=C(C)C(=O)OCC(CC)(COC(=O)C(=C)C)COC(=O)C(=C)C | – | 19.7 µM (active)

Read-out: Vascular cell adhesion molecule 1 (VCAM1), VCAM1 (gene 7412)
Test: BSK_MyoF_VCAM1: BioMAP Diversity Plus: MyoF Assay for Vascular cell adhesion molecule 1 (VCAM1) Biomarker Activity (AID 2284231)
Details: primary human lung fibroblasts
Method in brief: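 ELISA readout of VCAM-1 on human lung fibroblast cultures 24 hours after dosing, analyzed for signal gain relative to DMSO. Overt cytotoxicity was checked by sulforhodamine B total-protein staining in parallel cultures.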

Row | Compound | outcome | AC50
52 | CC(C=O)Cc1ccc(C(C)(C)C)cc1 (stereo not drawn) | inactive | –
53 | CCCCOC(=O)CCCCCCCC(=O)OCCCC | inactive | –
54 | c1ccc(Oc2ccccc2)cc1 | inactive | –
55 | CN(C)C(=S)SC(=S)N(C)C | – | 35.5 µM (active)
56 | C[C@@H]1CCN(C(=O)[C@H](CCCN=C(N)N)NS(=O)(=O)c2cccc3c2NC[C@H](C)C3)[C@@H](C(=O)O)C1 | inactive | –
57 | C1=CC2C3C=CC(C3)C2C1 (stereo not drawn) | inactive | –
58 | CCCCCCCCCCCCCCCC(=O)OC/C=C(C)/C=C/C=C(C)/C=C/C1=C(C)CCCC1(C)C | inactive | –
59 | O=C1OC[C@H](Cc2cccc(O)c2)[C@H]1Cc1cccc(O)c1 | inactive | –
60 | CN(c1nccc(=O)[nH]1)C1CCN(c2nc3ccccc3n2Cc2ccc(F)cc2)CC1 | – | 3.1 µM (active)
61 | Cc1cc(CCC(=O)OCCOCCOCCOC(=O)CCc2cc(C)c(O)c(C(C)(C)C)c2)cc(C(C)(C)C)c1O | inactive | –
62 | CC=Cc1ccc(OCC)c(O)c1 | inactive | –
63 | CSCCC=O | inactive | –
64 | COc1cc(Cl)c(OC)cc1N | inactive | –
65 | Oc1c(Cl)cc(Cl)c(Cl)c1Cc1c(O)c(Cl)cc(Cl)c1Cl | – | 0.555 µM (active)
66 | C=C(C)C(=O)OCCOCCOCCOCCOC(=O)C(=C)C | inactive | –
67 | CN(C)C(=O)Nc1ccc(Oc2ccc(Cl)cc2)cc1 | inactive | –
68 | C=C(C)C(=O)OCC(CC)(COC(=O)C(=C)C)COC(=O)C(=C)C | – | 11.2 µM (active)
